Measurements: PMC12820563, “FoxP3 forms a head-to-head dimer in vivo and stabilizes its multimerization on adjacent microsatellites”
Whole data set: some 16,000 sequences, median “rpm ratio (pull-down/input)” near 0.5, cut for the highest 2% near 5.5. Only a selection was taken, and the highest values are over-represented in it overall.

The sequences below were run against T1, MBP-FoxP3dN (Mus musculus, UniProt Q99JB6 188-423) (assay: PD-seq (MBP pull-down with sequencing); 20 mM Tris-HCl pH 7.5, 100 mM NaCl, 1.5 mM MgCl2, 0.4 uM protein, 0.1 uM dsDNA library, 30 min, room temperature, amylose pull-down; high values mean tight binding). Details: protein: recombinant; tags: His6-MBP; chain copies: 2; dsDNA, one strand shown.
T1 sequence: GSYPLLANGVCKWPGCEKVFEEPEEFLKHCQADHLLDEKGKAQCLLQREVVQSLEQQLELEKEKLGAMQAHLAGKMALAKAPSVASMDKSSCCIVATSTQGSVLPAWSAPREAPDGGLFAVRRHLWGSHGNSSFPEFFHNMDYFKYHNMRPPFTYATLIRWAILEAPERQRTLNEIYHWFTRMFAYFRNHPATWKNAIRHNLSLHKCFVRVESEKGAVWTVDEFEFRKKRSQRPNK
Outline: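 Binding is the reads-per-million enrichment of pull-down relative to input, pooled across replicates. For this, 0.4 µM His6-MBP-tagged mouse FoxP3 or FoxP1 fragment lacking the N-terminus, made in E. coli, was incubated with 0.1 µM Klenow-filled double-stranded degenerate DNA library for 30 min at room temperature in Tris pH 7.5 buffer with NaCl and MgCl2. Complexes bound to amylose resin were washed three times before proteinase K released the DNA for PCR barcoding and Illumina sequencing.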
With “GATGATTGTTCTCCCAGCTGATGAATTACGAAAGTCGAGTAAACAAATTTTCCTAATCTTTCTGTTCAAGCGCCATCTAC” the binding signal was 0.214 RPM ratio (pull-down/input). With “GATGATTGTTCTCCCAGCTGATGAATTGCGGCATTCGAGTAAACAAATTTTCCTAATCTTTCTGTTCAAGCGCCATCTAC” the binding signal was 7.34 RPM ratio (pull-down/input). For “GATGATTGTTCTCCCAGCTGATGAATTGAACTGGTCGAGTAAACAAATTTTCCTAATCTTTCTGTTCAAGCGCCATCTAC”, the binding signal was 0.209 RPM ratio (pull-down/input). In the case of “GATGATTGTTCTCCCAGCTGATGAATTGCCCTCCTCGAGTAAACAAATTTTCCTAATCTTTCTGTTCAAGCGCCATCTAC”, the binding signal is reported as 0.471 RPM ratio (pull-down/input). “GATGATTGTTCTCCCAGCTGATGAATTCACGTGTTCGAGTAAACAAATTTTCCTAATCTTTCTGTTCAAGCGCCATCTAC” was tested, and the binding signal was 0.58 RPM ratio (pull-down/input). For “GATGATTGTTCTCCCAGCTGATGAATTCTTTTATTCGAGTAAACAAATTTTCCTAATCTTTCTGTTCAAGCGCCATCTAC”, the binding signal was 0.35 RPM ratio (pull-down/input). In the case of “GATGATTGTTCTCCCAGCTGATGAATTGAGTATATCGAGTAAACAAATTTTCCTAATCTTTCTGTTCAAGCGCCATCTAC”, the binding signal is reported as 1.7 RPM ratio (pull-down/input). In the case of “GATGATTGTTCTCCCAGCTGATGAATTCGTGGCATCGAGTAAACAAATTTTCCTAATCTTTCTGTTCAAGCGCCATCTAC”, the binding signal is reported as 1.13 RPM ratio (pull-down/input). For “GATGATTGTTCTCCCAGCTGATGAATTTATGATGTCGAGTAAACAAATTTTCCTAATCTTTCTGTTCAAGCGCCATCTAC”, the binding signal was 3.91 RPM ratio (pull-down/input). With “GATGATTGTTCTCCCAGCTGATGAATTCATTTGCTCGAGTAAACAAATTTTCCTAATCTTTCTGTTCAAGCGCCATCTAC” the binding signal was 2.92 RPM ratio (pull-down/input). For “GATGATTGTTCTCCCAGCTGATGAATTCAGTAACTCGAGTAAACAAATTTTCCTAATCTTTCTGTTCAAGCGCCATCTAC”, the binding signal was 1.34 RPM ratio (pull-down/input). For “GATGATTGTTCTCCCAGCTGATGAATTCCATAGATCGAGTAAACAAATTTTCCTAATCTTTCTGTTCAAGCGCCATCTAC”, the binding signal was 0.239 RPM ratio (pull-down/input). In the case of “GATGATTGTTCTCCCAGCTGATGAATTAGAAGGATCGAGTAAACAAATTTTCCTAATCTTTCTGTTCAAGCGCCATCTAC”, the binding signal is reported as 0.225 RPM ratio (pull-down/input). In the case of “GATGATTGTTCTCCCAGCTGATGAATTTTTTTGCTCGAGTAAACAAATTTTCCTAATCTTTCTGTTCAAGCGCCATCTAC”, the binding signal is reported as 0.366 RPM ratio (pull-down/input). “GATGATTGTTCTCCCAGCTGATGAATTCGGCATTTCGAGTAAACAAATTTTCCTAATCTTTCTGTTCAAGCGCCATCTAC” was tested, and the binding signal was 5.91 RPM ratio (pull-down/input). In the case of “GATGATTGTTCTCCCAGCTGATGAATTTTTTATATCGAGTAAACAAATTTTCCTAATCTTTCTGTTCAAGCGCCATCTAC”, the binding signal is reported as 0.31 RPM ratio (pull-down/input). “GATGATTGTTCTCCCAGCTGATGAATTGGGTTAGTCGAGTAAACAAATTTTCCTAATCTTTCTGTTCAAGCGCCATCTAC” was tested, and the binding signal was 0.756 RPM ratio (pull-down/input). For “GATGATTGTTCTCCCAGCTGATGAATTTATGAATTCGAGTAAACAAATTTTCCTAATCTTTCTGTTCAAGCGCCATCTAC”, the binding signal was 0.946 RPM ratio (pull-down/input). For “GATGATTGTTCTCCCAGCTGATGAATTGGAGCTGTCGAGTAAACAAATTTTCCTAATCTTTCTGTTCAAGCGCCATCTAC”, the binding signal was 0.312 RPM ratio (pull-down/input). With “GATGATTGTTCTCCCAGCTGATGAATTTGTGTCGTCGAGTAAACAAATTTTCCTAATCTTTCTGTTCAAGCGCCATCTAC” the binding signal was 5 RPM ratio (pull-down/input). With “GATGATTGTTCTCCCAGCTGATGAATTTGTATTATCGAGTAAACAAATTTTCCTAATCTTTCTGTTCAAGCGCCATCTAC” the binding signal was 5.3 RPM ratio (pull-down/input). In the case of “GATGATTGTTCTCCCAGCTGATGAATTATTTCTTTCGAGTAAACAAATTTTCCTAATCTTTCTGTTCAAGCGCCATCTAC”, the binding signal is reported as 0.419 RPM ratio (pull-down/input). With “GATGATTGTTCTCCCAGCTGATGAATTTAGCCTCTCGAGTAAACAAATTTTCCTAATCTTTCTGTTCAAGCGCCATCTAC” the binding signal was 5.79 RPM ratio (pull-down/input). For “GATGATTGTTCTCCCAGCTGATGAATTCTGTTGGTCGAGTAAACAAATTTTCCTAATCTTTCTGTTCAAGCGCCATCTAC”, the binding signal was 5.56 RPM ratio (pull-down/input). With “GATGATTGTTCTCCCAGCTGATGAATTAAGCCGATCGAGTAAACAAATTTTCCTAATCTTTCTGTTCAAGCGCCATCTAC” the binding signal was 0.427 RPM ratio (pull-down/input). With “GATGATTGTTCTCCCAGCTGATGAATTTAGGGTATCGAGTAAACAAATTTTCCTAATCTTTCTGTTCAAGCGCCATCTAC” the binding signal was 1.02 RPM ratio (pull-down/input). For “GATGATTGTTCTCCCAGCTGATGAATTCAATTCGTCGAGTAAACAAATTTTCCTAATCTTTCTGTTCAAGCGCCATCTAC”, the binding signal was 0.665 RPM ratio (pull-down/input). In the case of “GATGATTGTTCTCCCAGCTGATGAATTGATCAGGTCGAGTAAACAAATTTTCCTAATCTTTCTGTTCAAGCGCCATCTAC”, the binding signal is reported as 0.232 RPM ratio (pull-down/input). With “GATGATTGTTCTCCCAGCTGATGAATTATTCCCATCGAGTAAACAAATTTTCCTAATCTTTCTGTTCAAGCGCCATCTAC” the binding signal was 0.334 RPM ratio (pull-down/input). With “GATGATTGTTCTCCCAGCTGATGAATTTTGCAATTCGAGTAAACAAATTTTCCTAATCTTTCTGTTCAAGCGCCATCTAC” the binding signal was 5.75 RPM ratio (pull-down/input). With “GATGATTGTTCTCCCAGCTGATGAATTTAGACCGTCGAGTAAACAAATTTTCCTAATCTTTCTGTTCAAGCGCCATCTAC” the binding signal was 0.5 RPM ratio (pull-down/input). For “GATGATTGTTCTCCCAGCTGATGAATTCCTGAATTCGAGTAAACAAATTTTCCTAATCTTTCTGTTCAAGCGCCATCTAC”, the binding signal was 0.481 RPM ratio (pull-down/input). “GATGATTGTTCTCCCAGCTGATGAATTGCAACCATCGAGTAAACAAATTTTCCTAATCTTTCTGTTCAAGCGCCATCTAC” was tested, and the binding signal was 4.48 RPM ratio (pull-down/input). “GATGATTGTTCTCCCAGCTGATGAATTGTTGACATCGAGTAAACAAATTTTCCTAATCTTTCTGTTCAAGCGCCATCTAC” was tested, and the binding signal was 5.72 RPM ratio (pull-down/input). In the case of “GATGATTGTTCTCCCAGCTGATGAATTTAAGTGCTCGAGTAAACAAATTTTCCTAATCTTTCTGTTCAAGCGCCATCTAC”, the binding signal is reported as 0.628 RPM ratio (pull-down/input). For “GATGATTGTTCTCCCAGCTGATGAATTATCAGGCTCGAGTAAACAAATTTTCCTAATCTTTCTGTTCAAGCGCCATCTAC”, the binding signal was 0.299 RPM ratio (pull-down/input). “GATGATTGTTCTCCCAGCTGATGAATTTTATGACTCGAGTAAACAAATTTTCCTAATCTTTCTGTTCAAGCGCCATCTAC” was tested, and the binding signal was 0.491 RPM ratio (pull-down/input).
